DT40 TDP1 CPT: DT40-hTDP1 cell growth loss with CPT | chicken DT40 Tdp1-/-;hTDP1 cells + 20 nM CPT, ATP luminescence, 48 h | Potency, µM (titrated, usually from 46.2 µM), for inactives: at the top dose activity change, negative = growth inhibition, hits mostly inhibitors | actives 12% (n = 420,000) | AID 686979; further: potency means the concentration at half of the fitted maximal effect; nearly all actives have a fitted effect of over 55% in size
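Chicken DT40 Tdp1-/- cells stably complemented with human TDP1 were seeded at 400 cells/well in medium containing 20 nM camptothecin, exposed to pin-transferred compounds, and grown at 37 °C for at least 48 hr. Viability was read as ATP luminescence.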
IL-1B inflam inh: inflammasome signaling inhibition, IL-1 beta readout; activity change, % at 57.5 µM; actives 4.7% (n = 360,000); THP-1 LPS/ATP IL-1B secretion, AlphaLISA, 16 h; hits give low values; in the data active means activity change below about -50%; inconclusive means mostly about -30% to -49%
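Secreted IL-1B measured by AlphaLISA bead assay after 16 h compound exposure of THP-1 cells; compounds (final up to 57.5 uM) added 1 h before LPS (250 ng/mL) and ATP (1.25 mM) stimulation; lower signal means less secretion.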
VP16 counter: counter-screen for ROR gamma inhibitors: Gal4-VP16 reporter. Potency, µM (titrated, usually from 53.6 µM), for the others: at the highest dose activity, negative = inhibition, usual class: inhibitors. actives 3.5% (n = 310,000). Drosophila S2 Gal4-VP16 UAS-luciferase, luminescence, 20 h;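 further: Gal4-VP16 expression switched on by copper sulfate through the metallothionein promoter; potency means the concentration at half of the fitted maximal effect; nearly all actives have a fitted effect of over 50% in size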
LDHA block: blocks human lactate dehydrogenase A; P00338; purified LDHA, NADH/diaphorase-resazurin fluorescence; hits give low values; activity change, % (values are at about 110 or 230 µM); actives 0.15% (n = 480,000); in the data active means activity change below about -30%; inconclusive means mostly about -25% to -30%;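 further: plate controls were DMSO wells for no effect and wells without enzyme for full effect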
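Remaining NADH was detected by diaphorase (0.133 mg/mL) converting 37 µM resazurin to fluorescent resorufin, read at 0 and 20 minutes. The preceding 5-minute room-temperature reaction used 2 nM LDHA, 0.2 mM sodium pyruvate and 0.06 mM NADH at pH 7.4.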
DT40 TDP1 no CPT: qHTS for Inhibitors of human tyrosyl-DNA phosphodiesterase 1 (TDP1): qHTS in cells in absence of CPT; DT40 Tdp1-/- hTDP1 cells, no CPT, ATP luminescence, 48 h; Potency, µM (titrated, usually from 46.2 µM), without a hit: at the top dose activity change, negative = growth inhibition, most hits filed as inhibitors; actives 15% (n = 420,000); AID 686978, 2013; further: potency means the concentration at half of the fitted maximal effect; nearly all actives have a fitted effect of over 55% in size
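Chicken DT40 Tdp1-/- cells stably complemented with human TDP1 were seeded at 400 cells/well with DMSO in place of 20 nM camptothecin. After compound pinning, cells grew at least 48 hr at 37 °C; viability read by CellTiter-Glo luminescence.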
RORgamma inh: inhibitors of mouse ROR gamma transcriptional activity; Drosophila S2 Gal4-RORgamma UAS-luciferase reporter, 20 h; Potency, µM (doses to about 53.6 µM), for inactives: top-dose activity change, negative = inhibition, usual class: inhibitors; P51450; actives 5.4% (n = 310,000); further: potency means the concentration at half of the fitted maximal effect; nearly all actives have a fitted effect of over 60% in size
Target sequence (P51450 whole entry, looked up, the tested form may be a part): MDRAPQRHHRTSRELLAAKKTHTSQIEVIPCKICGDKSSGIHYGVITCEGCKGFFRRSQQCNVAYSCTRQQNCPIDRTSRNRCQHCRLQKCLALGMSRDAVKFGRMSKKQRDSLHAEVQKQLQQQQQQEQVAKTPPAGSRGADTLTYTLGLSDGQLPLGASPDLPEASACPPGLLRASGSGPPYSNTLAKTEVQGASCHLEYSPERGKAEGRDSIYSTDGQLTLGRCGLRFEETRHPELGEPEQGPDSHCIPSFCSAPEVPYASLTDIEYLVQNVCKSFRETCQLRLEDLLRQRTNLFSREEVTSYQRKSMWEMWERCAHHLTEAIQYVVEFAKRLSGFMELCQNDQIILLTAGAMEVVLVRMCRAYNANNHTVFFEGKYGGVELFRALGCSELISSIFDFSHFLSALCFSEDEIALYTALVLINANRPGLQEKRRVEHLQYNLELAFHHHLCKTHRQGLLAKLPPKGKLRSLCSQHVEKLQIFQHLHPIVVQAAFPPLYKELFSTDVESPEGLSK
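Luminescence from a UAS-regulated Photinus luciferase reporter in stably transfected Drosophila Schneider cells is measured; decreased signal marks ROR gamma inhibition. Fusion expression is induced by 700 uM copper sulfate for 20 hr.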
An asterisk follows results filed as active; i = inactive; ? = inconclusive; . = no result given. The list is not random: actives were taken first. Their share in the collection is about 18%. Unless noted, the call rests on the fitted dose curve; in most records, active means well fitted curve in the direction sought with a large enough effect; inconclusive means small, poorly fitted or top-dose-only effect, or another doubt; inactive means no such curve, though single readings can be large; an effect the other way counts as inactive or inconclusive. Unless noted, on the % scale 0 is the no-effect control and ±100 the full control effect.

SMILES	DT40 TDP1 CPT	IL-1B inflam inh	VP16 counter	LDHA block	DT40 TDP1 no CPT	RORgamma inh
O=C(N/N=C/c1ccc2c(c1)OCO2)c1cc(-c2ccc(F)cc2)nc2ccccc12	15µM*	-1	?	-1	9.2µM*	?
Nc1nc2ccccc2cc1-c1cccs1	-5%	-14	8%	-13	4%	28%
Cc1ccc(CCNC(=O)c2oc(=O)c3ccccc3c2-c2ccc(C)cc2)cc1	?	.	.	-4	23µM*	.
CC1(C(=O)Nc2nccs2)CCN1C(=O)C1(c2ccccc2)CC1 (configuration not stated)	-24%	-12	.	2	-26%	.
C=CC[C@@H](CC(=O)OC(C)(C)C)C(=O)OC[C@H]1CCCN1C(=O)[C@@H](CC=C)CC(=O)NCCO	-3%	-1	.	1	-24%	.
COc1cc([N+](=O)[O-])ccc1NC(=O)c1cccc(NC(=O)C(C)C)c1	?	.	-1%	-1	29µM*	6%
CC(C)(C)C1CCc2oc3ccc(NS(=O)(=O)c4cc(Cl)ccc4Cl)cc3c2C1 (configuration not stated)	26µM*	.	.	5	?	.
Cc1ccc2nc(NS(=O)(=O)c3cn(C)nc3C)sc2c1	-3%	3	11µM*	-11	17%	14µM*
CC(=O)Oc1ccc(N(C(C)=O)S(=O)(=O)c2ccccc2)c2ccccc12	21µM*	122	.	-13	?	.
CN(C)c1ccc(C(=S)NCc2ccco2)cc1	?	-14	7.9µM*	-9	?	4µM*
Cc1ccc(Nc2nc(CSc3nnc(-c4ccncc4)n3C)cs2)cc1	-18%	?	?	-5	?	16µM*
CCc1ccc(-c2nc(SCC(=O)NCC3CCCO3)c(-c3ccc(F)cc3)[nH]2)cc1 (configuration not stated)	?	.	.	1	18µM*	.
CCN(Cc1ccc(C)cc1)Cc1cc(=O)oc2ccc(OC)cc12	.	.	.	-7	.	.
Cc1cc(Nc2ccccc2F)n2nc(Cc3ccccc3)nc2n1	.	.	.	3	.	.
COC(=O)C1=CN(c2ccc3c(c2)OCO3)C(N)=C(C#N)C1c1cccc(F)c1 (configuration not stated)	1.3µM*	33	.	3	0.65µM*	.
COc1ccccc1C1=NS(=O)(=O)N(C)C(C(=O)N2CCN(C)CC2)=C1	.	.	.	4	.	.
COc1cc(Nc2nc(SCc3cccc(Cl)c3)nc3ccccc23)cc(OC)c1	?	.	.	2	?	.
Cc1ccc(CNC(=O)CSc2nc3ccccc3o2)cc1	.	.	.	3	.	.
CCN(CC)Cc1ccccc1CNC(=O)C12CC3CC(CC(NC(C)=O)(C3)C1)C2	.	.	.	1	.	.
CCOC(=O)CN1C(=O)S/C(=C/c2ccc(OC)c([N+](=O)[O-])c2)C1=O	-21%	36	1%	-2	?	-14%
Cc1ccc(-c2csc3ncnc(N4CCN(S(=O)(=O)c5ccc(C#N)cc5)CC4)c23)cc1	?	7	.	-3	16µM*	.
CC(C)(C)OC(=O)NCCCC[C@H](NC(=O)c1nc[nH]c1C(=O)N1CCc2ccccc2C1)C(=O)OC(C)(C)C	26µM*	?	-17%	2	21µM*	?
CCOC(=O)n1c(=O)n(Cc2ccc(OC)cc2)c2ccccc21	?	19	10%	-4	16µM*	4%
CC(C)c1ccc(NC(=O)C2CCN(c3ncnc4c3nc3n4CCCCC3)CC2)cc1	?	60	-27%	-1	?	-39%
CCOC(=O)c1ccc(Nc2nc(C)cc(C)n2)cc1	-3%	0	-4%	1	-18%	-35%
Cc1ccc(CN(c2ccc(C(=O)N3CCCCCC3)cc2)S(C)(=O)=O)cc1	.	.	.	-15	.	.
CC(NC(=O)c1ccco1)C(=O)N1CCC(c2c[nH]c3ccccc23)CC1 (configuration not stated)	.	.	.	9	.	.
COC(=O)c1ccc(/C=N\NC(=O)CC(=O)NCCc2ccccc2)cc1	2%	19	1%	-6	13µM*	0%
CC(C)c1noc(C(C)Nc2ccc(N3CCCC3=O)c(Cl)c2)n1 (configuration not stated)	.	.	.	2	.	.
